Screens (PubChem BioAssay)
HEK293 tox: HEK 293 cell cytotoxicity; HEK 293 viability, ATP luminescence (CellTiter-Glo), 48-72 h; Potency, µM (top dose mostly 115 µM), usual class: inhibitors; hit rate 6.6% among 94,000; AID 1345083; further: nearly all actives have a fitted effect of over 60% in size
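ATP-coupled CellTiter-Glo luminescence served as viability read-out, recorded 10 min after reagent addition at room temperature. HEK 293 cells, 250 cells/well, had been incubated with pintool-transferred compound for 48 or 72 hr at 37 degree Celsius.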
3T3 cytotox: kills NIH 3T3 cells | hit rate 4.3% among 94,000 | Potency, µM (doses to about 96.7 µM), actives largely listed as inhibitors | NIH 3T3 viability, CellTiter-Glo ATP luminescence, 48-72 h | AID 1345082; further: nearly all actives have a fitted effect of over 55% in size
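ATP-dependent luminescence (CellTiter-Glo) served as the viability signal for NIH 3T3 cells treated with compound for 48 or 72 hr at 37 °C.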
NPR1 antag: blocks ANP-stimulated signaling of human Npr1 receptor; P16066; HEK293 hNpr1 GloSensor cGMP, ANP-stimulated luminescence; Potency, µM (titrated, usually from 46.3 µM), actives largely listed as inhibitors; hit rate 1.6% among 76,000; calls by dose curve; further: nearly all actives have a fitted effect of over 60% in size
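Compound pre-incubated 30 min at room temperature on GloSensor-loaded HEK293 cells stably carrying hNpr1 and the pGS-40F cGMP biosensor. Stimulation uses hNppA at 0.1 nM final; luminescence is taken at baseline and 20 min post-agonist.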
Luciferase inh: Photinus pyralis luciferase inhibition | Potency, µM (titrated, usually from 115 µM), actives largely listed as inhibitors | purified P. pyralis luciferase, luminescence, biochemical | hit rate 2.5% among 76,000; further: nearly all actives have a fitted effect of over 65% in size
Target sequence (P08659 whole entry, looked up): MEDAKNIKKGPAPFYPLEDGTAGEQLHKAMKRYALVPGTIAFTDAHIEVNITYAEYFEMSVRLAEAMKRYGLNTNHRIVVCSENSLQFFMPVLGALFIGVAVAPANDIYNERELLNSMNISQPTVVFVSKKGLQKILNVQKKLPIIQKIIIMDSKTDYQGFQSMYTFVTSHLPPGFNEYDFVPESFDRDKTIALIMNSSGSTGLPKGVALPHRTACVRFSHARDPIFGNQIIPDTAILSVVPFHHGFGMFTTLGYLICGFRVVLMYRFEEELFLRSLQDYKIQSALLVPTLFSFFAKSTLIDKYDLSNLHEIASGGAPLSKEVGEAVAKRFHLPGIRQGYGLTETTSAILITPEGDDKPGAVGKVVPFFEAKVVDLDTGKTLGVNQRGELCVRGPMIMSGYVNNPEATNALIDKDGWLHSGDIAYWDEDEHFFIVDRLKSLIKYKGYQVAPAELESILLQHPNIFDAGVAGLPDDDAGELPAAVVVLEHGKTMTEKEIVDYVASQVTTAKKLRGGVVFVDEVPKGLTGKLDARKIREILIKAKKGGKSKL
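Luminescence read by CCD imager after adding enzyme (10nM final) to wells holding compound, titrated in qHTS. Substrates 10uM each D-luciferin and ATP; buffer 50mM Tris acetate pH 7.5, 10mM Mg acetate, Tween-20, BSA.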
Large screens that a line does not name were inactive. The list is not random: actives were taken first. Their share in the collection is about 11%. Unless noted, the call rests on the fitted dose curve; in most records, active means well fitted curve in the direction sought with a large enough effect; inconclusive means small, poorly fitted or top-dose-only effect, or another doubt; inactive means no such curve, though single readings can be large; an effect the other way counts as inactive or inconclusive.

O=C([C@H]1CCCN1C(=O)c1ccccc1Cl)N1CCC(N2CCOC2=O)CC1	none (no result: NPR1 antag, Luciferase inh)
COc1ccc(C(=O)N2CCN(C(=O)c3nnn4c3COC(c3ccc(Cl)cc3)C4)CC2)cc1 (centres undefined)	none
Cc1nc2cccnc2n1CC1CCCN(S(=O)(=O)c2cccc(Br)c2)C1 (centres undefined)	HEK293 tox 44.7µM, 3T3 cytotox inconclusive, NPR1 antag inconclusive
Cc1ccc(-c2cn3c(n2)CO[C@@H](CNC(=O)C2CCCC2)C3)cc1	HEK293 tox inconclusive
COc1ccc(C(C)NC(=O)c2noc(-c3ccccc3F)n2)cc1OC (centres undefined)	3T3 cytotox inconclusive
CC(=O)Nc1cccc(C(=O)NC2CCCN(c3cc(-c4ccc(Cl)cc4)[nH]n3)C2)c1 (centres undefined)	HEK293 tox 44.7µM, 3T3 cytotox inconclusive, Luciferase inh 31.6µM
COc1cccc(-c2ccc(C(=O)N3CCC(NC(=O)c4ccc(Cl)cc4)CC3)cc2)c1	none (no result: NPR1 antag, Luciferase inh)
O=C(NC1CCCN(c2cc(-c3ccc(F)cc3)[nH]n2)C1)c1cccc(F)c1 (centres undefined)	HEK293 tox 32µM, 3T3 cytotox inconclusive
O=[S+]1([O-])NCC2(CCN(Cc3ccc(F)cc3)CC2)Nc2ccccc21	HEK293 tox inconclusive, 3T3 cytotox inconclusive
OCC1CN(c2ncccn2)CC12CCN(Cc1ccc3[nH]ccc3c1)CC2 (centres undefined)	HEK293 tox inconclusive
CCc1ccc(CN2CCCC(CNC(=O)c3cccc(OC)c3OC)C2)o1 (centres undefined)	HEK293 tox inconclusive
CCOC(=O)c1ccc(NC(=O)N2Cc3[nH]cnc3C[C@H]2c2nc(-c3ccc4c(c3)OCO4)no2)cc1	HEK293 tox inconclusive, 3T3 cytotox 28.2µM, Luciferase inh 39.8µM
COc1cccc(NC(=O)C2(C)COCc3cnc(Nc4ccccc4)nc32)c1 (centres undefined)	HEK293 tox 100µM, 3T3 cytotox 79.4µM
CC[C@H]1CN(C(C)=O)CC[C@H]1CC(=O)Nc1nccs1	HEK293 tox 112µM, 3T3 cytotox 100µM
CCc1nc2c(c(-c3ccc(Cl)cc3)n1)CCN(C(=O)c1ccc(C)cc1)CC2	HEK293 tox inconclusive, 3T3 cytotox inconclusive
CCOc1ccccc1C1NC(=O)N(CC(=O)Nc2ccc(C)c(F)c2)C2=C1C(=O)OC2 (centres undefined)	HEK293 tox inconclusive, 3T3 cytotox inconclusive
O=C(Cc1ccc(F)cc1)N1CCN(c2ccc3nnc(C4CC4)n3n2)CC1	3T3 cytotox inconclusive (no result: NPR1 antag, Luciferase inh)
O=[S+]1([O-])NC2(CCCN(Cc3ccccc3)C2)CNc2ccccc21 (centres undefined)	HEK293 tox inconclusive
CN1CC(C(=O)NCc2cccc(F)c2)NC1=O (centres undefined)	none (no result: NPR1 antag, Luciferase inh)
Cc1ccc(-c2ccnc(N(C)CC3CC(=O)N(C(C)(C)C)C3)n2)c(C)n1 (centres undefined)	HEK293 tox 79µM, 3T3 cytotox inconclusive
COC(=O)c1ccc(CN2C(=O)[C@@H]3C[C@@H](O)CN3C3(CN(Cc4ccc(OC)c5ccccc45)C3)C2=O)cc1	HEK293 tox inconclusive, 3T3 cytotox 79.4µM
CN(C(=O)c1cc(-c2cc(Cl)cc(Cl)c2)nc2c1cnn2C)c1ccccc1	HEK293 tox 40µM, 3T3 cytotox inconclusive (no result: NPR1 antag, Luciferase inh)
O=C1CC2(CCN(C(=O)C3CCN([S+](=O)([O-])c4cccs4)CC3)CC2)Oc2ccccc2N1	HEK293 tox 28µM, 3T3 cytotox inconclusive (no result: NPR1 antag, Luciferase inh)
COc1ccc(NC(=O)C2(C)CCc3cnc(NCc4ccccc4)nc32)cn1 (centres undefined)	HEK293 tox inconclusive, 3T3 cytotox 12.6µM
CCNC(=O)NC1(CC2CC2)CCN(C(=O)NCCc2ccccc2)CC1	none (no result: NPR1 antag, Luciferase inh)
O=Cc1cccc(-c2ccc(OC(F)(F)F)cc2)c1	3T3 cytotox inconclusive (no result: NPR1 antag, Luciferase inh)
CC(C)C[C@@H]1N[C@H](C(=O)NCCOc2ccccc2)Cc2c[nH]c3cccc1c23	HEK293 tox inconclusive, 3T3 cytotox 28µM
Cc1noc([C@H]2CCN(Cc3cc(F)cc(F)c3)C[C@H]2NC(=O)C2CC2)n1	HEK293 tox 28µM, 3T3 cytotox inconclusive
C1=C(c2cc(-c3ccncc3)cn3cncc23)CCOC1	HEK293 tox 100µM, 3T3 cytotox 25.1µM
O=C(NC1CCCCCC1)c1ccc2nc(-c3ccnc(Cl)c3)oc2c1	HEK293 tox inconclusive (no result: NPR1 antag, Luciferase inh)
